Experimental data published in PubChem BioAssay AID1159524 (National Center for Advancing Translational Sciences (NCATS), 2015).
The campaign covered roughly 410,000 compounds. About 5,100 (1.2%) were called active. Entries that show only a call come without a potency. Another 8% or so got no clear call; they are omitted. Calls come from the whole dose curve; tested in HEK293T cells. The full list was thinned out, with actives kept by preference.

assay: High Throughput Screening for Foot and Mouth Disease Virus Antivirals; conditions: FMDV antiviral cell-based qHTS; series mostly up to 57.9 µM; note: read-out not given here; nearly all actives have a fitted effect of over 45% in size
Potency is the fitted concentration of half-maximal effect.

Structure (SMILES)	Potency
Cc1ccc2cccc(NC(=O)c3ccc(OC(C)C)cc3)c2n1	inactive
COc1ccc(-c2ccc(OC(=O)NC3CCS(=O)(=O)C3)cc2)cc1 (stereo unspecified)	inactive
CCOc1ccccc1N(CC)C(=O)Nc1cn(C)c(=O)c2ccccc12	inactive
CC(=O)c1c(C)[nH]c(C(=O)OCC(=O)Nc2sc3c(c2C#N)CCCC3)c1C	17.8 µM (active)
N#Cc1cccc(NC(=O)COC(=O)c2ccccc2C(=O)c2ccc(Cl)c([N+](=O)[O-])c2)c1	28.2 µM (active)
c1ccc(CC2CCN(c3nc4ccccc4n4cnnc34)CC2)cc1	inactive
COc1ccc(C(=O)/C=C/Nc2ccccn2)cc1	8.91 µM (active)
N[C@H](C(=O)O)c1ccc(C(=O)O)c(O)c1	inactive
Cn1c(SCC(=O)N2CCCc3ccccc32)ncc(C(=O)Nc2ccc(F)cc2)c1=O	inactive
COc1ccc(CNC(=O)c2c[nH]c3c(OC)cc(OC)cc3c2=O)cc1	inactive
CC1CC(C)CN(C/C=C/c2ccccc2[N+](=O)[O-])C1 (stereo unspecified)	inactive
CCCS(=O)(=O)N1CCC(C(=O)NCCc2ccc(OC)c(OC)c2)CC1	inactive
Cc1ccc(C(=O)Nc2cccc(-c3nc(CNC(=O)c4ccccc4-n4cccn4)c(C)o3)c2)s1	inactive
O=C(c1csnn1)N1CCC[C@@]2(CCN(c3cccc(-c4ccccc4)c3)C2)C1	inactive
O=C(Nc1nc(-c2ccc3c(c2)OCO3)cs1)c1ccncc1	15.8 µM (active)
O=C(OCC(=O)N1CCN(C(=O)c2ccco2)CC1)c1c(Cl)cccc1Cl	inactive
CC(=O)Oc1c2c(c3c(c1CC=C(C)C)O[C@@]14C(=CC5CC1C(C)(C)OC4(C/C=C(\C)C(=O)O)C5=O)C3=O)OC(C)(CCC=C(C)C)C=C2 (stereo partly specified)	20 µM (active)
CCOC(=O)c1scc(-c2ccccc2)c1S(=O)(=O)Nc1ccccc1F	inactive
Cc1ccc(C(NC(=O)C2CCN(CCOc3ccc(Cl)cc3Cl)CC2)c2ccccn2)cc1 (stereo unspecified)	inactive
COC(C/C=C/C(=O)[C@@H](C)OCc1ccccc1)OC	39.8 µM (active)
Cn1c(=O)c2c(nc(Br)n2CCSc2nc3ccccc3o2)n(C)c1=O	inactive
COc1ccc(-n2c(CNC(=O)c3cc(C(F)(F)F)ccc3Cl)nnc2SC)cc1	inactive
O=C(CCl)N(Cc1cccc([N+](=O)[O-])c1)c1cccc(Cl)c1	28.2 µM (active)
Cc1noc(C)c1-c1nc(Nc2ccccc2)c2ccccc2n1	inactive
O=C(Nc1ccccc1Cl)N1CCC(CN2CCCC2)CC1	inactive
Cc1ccnc(NS(=O)(=O)c2ccc(NC(=O)c3ccc(S(=O)(=O)N(C)C)cc3)cc2)n1	inactive

Structure (SMILES)	Potency
O=C(C(=O)N1CCOc2ccc(CN3CCN(Cc4ccccn4)CC3)cc2C1)c1ccccc1	inactive
NCCCNCCCCN(CCCN)/[N+]([O-])=N/O	inactive
CSc1ccc(CCNC(=O)c2ccc3c(c2)nc2n3CCOC2)cc1	inactive
CC(=O)c1c(O)c(C)c(O)c(Cc2c(O)c3c(c(C(=O)/C=C/c4ccccc4)c2O)OC(C)(C)C=C3)c1O	inactive
CS(=O)(=O)N1CCC2(CC1)CN(Cc1ccccc1)C2	inactive
COc1ccc(C2=NS(=O)(=O)N(C)C(C(=O)NC(C)c3ccccc3)=C2)cc1 (stereo unspecified)	inactive
O=C(c1cc(C(F)(F)F)cc(C(F)(F)F)c1)N1CCC2(CCCN(c3ccccn3)C2)CC1	inactive
CNc1cc(-c2c(C)noc2C)ncn1	inactive
COc1ccc(CNC(=O)c2c(C)cc(=O)oc2C)cc1OC	inactive
Cn1c(=O)c(CCc2ccccc2)nc2cnc(Nc3ccccc3)nc21	inactive
O=C(c1cnccn1)N1CCC2(CCN(Cc3cc(C(F)(F)F)cc(C(F)(F)F)c3)CC2)CC1	inactive
Cc1ccccc1C(=O)NCc1nc(-c2ccc(Cl)cc2)no1	inactive
CC1CCC(N2CC(=O)N(CCC3=CCCCC3)C(c3ccc(F)cc3)C2=O)CC1 (stereo unspecified)	inactive
CC1CCN(C(=O)Cn2c(=O)n(-c3ccc(Cl)cc3)c(=O)c3c4c(sc32)CCC4)CC1	inactive
N#Cc1nc(-c2ccc(OCc3ccccc3)cc2)oc1NCCCN1CCOCC1	39.8 µM (active)
COCCCNC(=O)c1ccc(NC(=O)c2nsc3ccccc23)cc1	inactive
CCOc1ccc(-c2ccc(SCC(=O)N3CCOCC3)nn2)cc1	inactive
O=C(NC1(C(F)(F)F)N=C(c2ccccc2)N(C2CCCCC2)C1=O)c1ccccc1F (stereo unspecified)	inactive
COc1ccccc1Cc1c(-c2ccc(Cl)cc2)nc2c3ccccc3ccn12	inactive
O=C(COc1ccc(S(=O)(=O)N2CCCC2)cc1[N+](=O)[O-])N1CCCCC1	inactive
CCN(Cc1ccncc1)C(=O)[C@@H](CO)c1ccccc1	inactive
COc1ccc(CCNc2ncnc3nc[nH]c23)cc1OC	25.1 µM (active)
COc1ccccc1-c1ccc(C(=O)N(C)C(C)c2ccon2)c(N2CCN(c3ccccc3F)CC2)n1 (stereo unspecified)	inactive
COc1ccccc1CNc1ncnc2ccc(-c3c(C)noc3C)cc12	inactive
CC1CCN(S(=O)(=O)c2ccc3c(c2)n(C)c(=O)n3C)CC1	inactive
